From PubChem BioAssay (Tox21)
Values joined by “and” are separate entries in the source; they are usually repeats but may differ in a detail not shown here. Identical values can stand only once. Results filed as inconclusive are left out. A number with no mark means an inactive call. Active and inactive are the calls of the source. The call rests on the fitted dose curve; in most records, active means well fitted curve in the direction sought with a large enough effect in the repeat runs; inconclusive means weak or mixed curves; inactive means no such curve, though single readings can be large; an effect the other way counts as inactive or inconclusive.

system: not listed separately; assay: qHTS assay to identify small molecule antagonists of the estrogen receptor alpha (ER-alpha) signaling pathway using the BG1 cell line - cell viability counter screen (AID 743081); conditions: BG1Luc4E2 viability, CellTiter-Fluor, 22 h; series mostly up to 70.3 µM; activity change, negative = cytotoxicity: at the top concentration;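 further: compound given together with 17beta-estradiol as the ER stimulus; nearly all actives have a fitted effect of over 45% in size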
On the % scale 0 is the no-effect control and ±100 the full control effect; potency means the concentration at half of the fitted maximal effect.

Structure (SMILES) | activity change, negative = cytotoxicity | Potency
Cc1cc(C(=O)NNCc2ccccc2)no1 | 1.79% [at 32.5 µM] | 
CO[C@H]1C=CO[C@@]2(C)Oc3c(C)c(O)c4c(O)c(c(/C=N/N5CCN(C6CCCC6)CC5)c(O)c4c3C2=O)NC(=O)/C(C)=C\C=C[C@H](C)[C@H](O)[C@@H](C)[C@@H](O)[C@@H](C)[C@H](OC(C)=O)[C@@H]1C |  | 26.6 µM (active)
CCC(CN)CC(C)CCNCC(O)CNCC(C)CC(CC)CN (stereo not given) | -2.48% | 
CCCCC(F)(F)[C@@]1(O)CC[C@H]2[C@@H](CC(=O)[C@@H]2CCCCCCC(=O)O)O1 | -0.112% | 
COc1cc(Br)c(C[N+]2(CCOCCC3CCC4CC3C4(C)C)CCOCC2)cc1OC (stereo not given) | -11.1% | 
CO[C@H]1C[C@H](O[C@@H]2/C(C)=C/C[C@@H]3C[C@@H](C[C@]4(CC[C@H](C)[C@@H](C5CCCCC5)O4)O3)OC(=O)[C@@H]3C=C(C)/C(=N/O)[C@H]4OC/C(=C\C=C\[C@@H]2C)[C@]43O)O[C@@H](C)[C@@H]1O | -1.21% | 
CCOC(=O)c1cc(-c2ccccc2)nc2ccc(C)cc12 | 1.48% | 
C#C[C@]1(O)CC[C@H]2[C@@H]3CCC4=C(CCC(=O)C4)[C@H]3CC[C@@]21C | -4.36% [at 32.5 µM] | 
OCC(S)CS (stereo not given) | -17.9% | 
CCCCC(=O)O[C@H]1CC[C@H]2[C@@H]3CCc4cc(O)ccc4[C@H]3CC[C@]12C | -2.45% | 
COc1ccc2c(=O)c(C)c(-c3ccccc3)oc2c1CN(C)C | -10.7% | 
CC(NNC(=O)c1ccccc1)c1ccccc1 (stereo not given) | 4.42% | 
CC[N+](C)(C)Cc1ccccc1Br | 1.35% [at 32.5 µM] | 
Cc1ccccc1OCC(O)CNCCOc1ccc(C(N)=O)cc1 (stereo not given) | -21.4% | 
Clc1ccc(COC(Cn2ccnc2)c2ccc(Cl)cc2Cl)c(Cl)c1 (stereo not given) | 11.2% [at 32.5 µM] | 
CO[C@H]1C[C@H](O[C@H]2[C@H](C)[C@@H](O[C@@H]3O[C@H](C)C[C@H](N(C)C)[C@H]3OC(C)=O)[C@@H](C)C[C@]3(CO3)C(=O)[C@H](C)[C@@H](OC(C)=O)[C@@H](C)[C@@H](C)OC(=O)[C@@H]2C)O[C@@H](C)[C@@H]1OC(C)=O | -11.2% [at 32.5 µM] | 

Structure (SMILES) | activity change, negative = cytotoxicity | Potency
CCOC(=O)C1=C(COCCN)NC(C)=C(C(=O)OC)C1c1ccccc1Cl (stereo not given) |  | inactive
COc1ccc(C(=O)Nc2ccccc2CCC2CCCCN2C)cc1 (stereo not given) |  | 2.98 µM (active)
N[C@@H](C(=O)N[C@@H]1C(=O)N2C(C(=O)O)=C(CSc3cn[nH]n3)CS[C@H]12)c1ccc(O)cc1 | -12% | 
C[C@H](CCCC(C)(C)O)[C@H]1CC[C@H]2[C@@H]3CC=C4C[C@@H](O)CC[C@]4(C)[C@H]3CC[C@]12C | -20.1% | 
Nc1ncnc2c1ncn2[C@@H]1O[C@H](COP(=O)(O)OP(=O)(O)OP(=O)(O)O)[C@@H](O)[C@H]1O | 15.1% | 
C[N+]1(C)CCN(CC(O)(c2ccccc2)C2CCCCC2)CC1 (stereo not given) | 2.98% | 
CC(C)CN(C[C@@H](O)[C@H](Cc1ccccc1)NC(=O)O[C@@H]1CCOC1)S(=O)(=O)c1ccc(N)cc1 | 8.15% | 
C[N+]1(C)[C@@H]2CC(OC(=O)C(O)(c3cccs3)c3cccs3)C[C@H]1[C@@H]1O[C@@H]12 (stereo not given in full) | -1.75% | 
CCC(=O)O[C@@H]1CC(=O)O[C@H](C)C/C=C/C=C/[C@H](O)[C@H](C)C[C@H](CC=O)[C@H](O[C@@H]2O[C@H](C)[C@@H](O[C@H]3C[C@@](C)(O)[C@@H](OC(=O)CC)[C@H](C)O3)[C@H](N(C)C)[C@H]2O)[C@H]1OC | -3.32% [at 32.5 µM] | 
CCCCC(=O)N(Cc1ccc(-c2ccccc2-c2nn[nH]n2)cc1)[C@@H](C(=O)O)C(C)C | 15.5% | 
CN(CC(=O)N1CCOCC1)Cc1c(Cl)cccc1NC(=O)c1ccccc1 | -10.2% | 
CC1(C)S[C@@H]2[C@H](NC(=O)C(N)c3ccccc3)C(=O)N2[C@H]1C(=O)OC1OC(=O)c2ccccc21 (stereo not given in full) | -4.96% [at 32.5 µM] | 
CC(O)[C@@H]1NC(=O)[C@H](CCCCN)NC(=O)[C@@H](Cc2c[nH]c3ccccc23)NC(=O)[C@H](Cc2ccccc2)NC(=O)[C@@H](NC(=O)[C@H](N)Cc2ccccc2)CSSC[C@@H](C(=O)N[C@H](CO)[C@@H](C)O)NC1=O (stereo not given in full) | 13.3% | 
COC(=O)C1=C(C#N)NC(C)=C(C(=O)OC(C)C)C1c1cccc([N+](=O)[O-])c1 (stereo not given) | -12.3% | 
CCOC(=O)CN[C@@H](C(=O)N1CC[C@H]1C(=O)NCc1ccc(/C(N)=N/O)cc1)C1CCCCC1 | -13.1% | 

biological target: Aromatase (Homo sapiens) (UniProt P11511); assay: qHTS assay to identify aromatase inhibitors (AID 743083); conditions: MCF-7 aro ERE, testosterone-driven ERE luciferase, 24 h; series mostly up to 70.3 µM; activity, negative = inhibition: at the top concentration; further: nearly all actives have a fitted effect of over 55% in size
Sequence (P11511 whole entry, looked up): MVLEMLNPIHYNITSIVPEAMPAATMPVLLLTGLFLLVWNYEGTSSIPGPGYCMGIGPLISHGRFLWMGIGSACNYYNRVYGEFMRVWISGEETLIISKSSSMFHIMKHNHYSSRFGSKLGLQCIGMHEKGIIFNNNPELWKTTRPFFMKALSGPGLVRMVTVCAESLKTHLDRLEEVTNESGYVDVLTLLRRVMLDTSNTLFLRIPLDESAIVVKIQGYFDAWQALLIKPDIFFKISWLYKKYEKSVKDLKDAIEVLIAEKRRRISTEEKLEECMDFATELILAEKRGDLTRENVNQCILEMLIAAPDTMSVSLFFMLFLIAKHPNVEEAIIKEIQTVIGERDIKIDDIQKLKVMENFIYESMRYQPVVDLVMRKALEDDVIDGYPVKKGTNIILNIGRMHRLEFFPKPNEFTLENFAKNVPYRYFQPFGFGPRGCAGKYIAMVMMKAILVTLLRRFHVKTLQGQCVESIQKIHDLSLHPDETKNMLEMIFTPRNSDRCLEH

Structure (SMILES) | activity, negative = inhibition | Potency
Cc1cc(C(=O)NNCc2ccccc2)no1 | 24% [at 32.5 µM] | 
CO[C@H]1C=CO[C@@]2(C)Oc3c(C)c(O)c4c(O)c(c(/C=N/N5CCN(C6CCCC6)CC5)c(O)c4c3C2=O)NC(=O)/C(C)=C\C=C[C@H](C)[C@H](O)[C@@H](C)[C@@H](O)[C@@H](C)[C@H](OC(C)=O)[C@@H]1C |  | 33.5 µM (active)
CCC(CN)CC(C)CCNCC(O)CNCC(C)CC(CC)CN (stereo not given) | -5.22% | 
CO[C@H]1C[C@H](O[C@@H]2/C(C)=C/C[C@@H]3C[C@@H](C[C@]4(CC[C@H](C)[C@@H](C5CCCCC5)O4)O3)OC(=O)[C@@H]3C=C(C)/C(=N/O)[C@H]4OC/C(=C\C=C\[C@@H]2C)[C@]43O)O[C@@H](C)[C@@H]1O | 0.407% | 
CCOC(=O)c1cc(-c2ccccc2)nc2ccc(C)cc12 | -2.61% | 
C#C[C@]1(O)CC[C@H]2[C@@H]3CCC4=C(CCC(=O)C4)[C@H]3CC[C@@]21C | 14.3% [at 32.5 µM] | 
CC[C@H](C)[C@H]1O[C@]2(CC[C@@H]1C)C[C@@H]1C[C@@H](C/C=C(\C)[C@@H](O[C@H]3C[C@H](OC)[C@@H](O[C@H]4C[C@H](OC)[C@@H](O)[C@H](C)O4)[C@H](C)O3)[C@@H](C)/C=C/C=C3\CO[C@@H]4[C@H](O)C(C)=C[C@@H](C(=O)O1)[C@]34O)O2 | -9.99% | 
OCC(S)CS (stereo not given) | 18.4% | 
CCCCC(=O)O[C@H]1CC[C@H]2[C@@H]3CCc4cc(O)ccc4[C@H]3CC[C@]12C | 11.8% | 
CNc1cc(OC)c(C(=O)N[C@H]2CCN(Cc3ccccc3)[C@H]2C)cc1Cl | -0.373% | 
CC[C@@]1(O)C[C@H](O[C@H]2C[C@H](N(C)C)[C@H](O[C@H]3C[C@H](O)[C@H](O[C@H]4CCC(=O)[C@H](C)O4)[C@H](C)O3)[C@H](C)O2)c2c(cc3c(c2O)C(=O)c2c(O)cccc2C3=O)[C@H]1C(=O)OC |  | 2.66 µM (active)
CC(NNC(=O)c1ccccc1)c1ccccc1 (stereo not given) | 53% | 
CC[N+](C)(C)Cc1ccccc1Br | 0% [at 32.5 µM] | 
Cc1ccccc1OCC(O)CNCCOc1ccc(C(N)=O)cc1 (stereo not given) | 19.2% | 
CO[C@H]1C[C@H](O[C@H]2[C@H](C)[C@@H](O[C@@H]3O[C@H](C)C[C@H](N(C)C)[C@H]3OC(C)=O)[C@@H](C)C[C@]3(CO3)C(=O)[C@H](C)[C@@H](OC(C)=O)[C@@H](C)[C@@H](C)OC(=O)[C@@H]2C)O[C@@H](C)[C@@H]1OC(C)=O | -1.15% [at 32.5 µM] | 
CCOC(=O)C1=C(COCCN)NC(C)=C(C(=O)OC)C1c1ccccc1Cl (stereo not given) |  | 29.8 µM (active) and 9.44 µM (active)
COc1ccc(C(=O)Nc2ccccc2CCC2CCCCN2C)cc1 (stereo not given) | 7.82% | 

Structure (SMILES) | activity, negative = inhibition | Potency
N[C@@H](C(=O)N[C@@H]1C(=O)N2C(C(=O)O)=C(CSc3cn[nH]n3)CS[C@H]12)c1ccc(O)cc1 | 10.5% | 
C[C@H](CCCC(C)(C)O)[C@H]1CC[C@H]2[C@@H]3CC=C4C[C@@H](O)CC[C@]4(C)[C@H]3CC[C@]12C | -6.09% | 
Nc1ncnc2c1ncn2[C@@H]1O[C@H](COP(=O)(O)OP(=O)(O)OP(=O)(O)O)[C@@H](O)[C@H]1O | 2.55% | 
C[N+]1(C)CCN(CC(O)(c2ccccc2)C2CCCCC2)CC1 (stereo not given) | 0.676% | 
CC(C)CN(C[C@@H](O)[C@H](Cc1ccccc1)NC(=O)O[C@@H]1CCOC1)S(=O)(=O)c1ccc(N)cc1 | -2.55% | 
C[N+]1(C)[C@@H]2CC(OC(=O)C(O)(c3cccs3)c3cccs3)C[C@H]1[C@@H]1O[C@@H]12 (stereo not given in full) | 11.8% | 
CCC(=O)O[C@@H]1CC(=O)O[C@H](C)C/C=C/C=C/[C@H](O)[C@H](C)C[C@H](CC=O)[C@H](O[C@@H]2O[C@H](C)[C@@H](O[C@H]3C[C@@](C)(O)[C@@H](OC(=O)CC)[C@H](C)O3)[C@H](N(C)C)[C@H]2O)[C@H]1OC | -0.417% [at 32.5 µM] | 
CCNC(=O)[C@@H]1CCCN1C(=O)[C@H](CCCN=C(N)N)NC(=O)[C@H](CC(C)C)NC(=O)[C@@H](CC(C)C)NC(=O)[C@H](Cc1ccc(O)cc1)NC(=O)[C@H](CO)NC(=O)[C@H](Cc1c[nH]c2ccccc12)NC(=O)[C@H](Cc1cnc[nH]1)NC(=O)[C@@H]1CCC(=O)N1 | 13.9% | 
CCCCC(=O)N(Cc1ccc(-c2ccccc2-c2nn[nH]n2)cc1)[C@@H](C(=O)O)C(C)C | 0.763% | 
CCC(=O)OCC(=O)[C@@]1(OC(=O)CC)[C@@H](C)C[C@H]2[C@@H]3CCC4=CC(=O)C=C[C@]4(C)[C@@]3(F)[C@@H](O)C[C@@]21C |  | 3.76 µM (active)
CCN(CC)Cc1cc(Nc2ccnc3cc(Cl)ccc23)ccc1O | 11.3% [at 32.5 µM] | 
CC1(C)S[C@@H]2[C@H](NC(=O)C(N)c3ccccc3)C(=O)N2[C@H]1C(=O)OC1OC(=O)c2ccccc21 (stereo not given in full) | 9.74% [at 32.5 µM] | 
CCOC(=O)CCC(=O)O[C@H]1[C@H](O[C@@H]2[C@@H](C)[C@H](O[C@H]3C[C@@](C)(OC)[C@@H](O)[C@H](C)O3)[C@@H](C)C(=O)O[C@H](CC)[C@@](C)(O)[C@H](O)[C@@H](C)C(=O)[C@H](C)C[C@@]2(C)O)O[C@H](C)C[C@@H]1N(C)C | 2.28% | 
CC(O)[C@@H]1NC(=O)[C@H](CCCCN)NC(=O)[C@@H](Cc2c[nH]c3ccccc23)NC(=O)[C@H](Cc2ccccc2)NC(=O)[C@@H](NC(=O)[C@H](N)Cc2ccccc2)CSSC[C@@H](C(=O)N[C@H](CO)[C@@H](C)O)NC1=O (stereo not given in full) | -0.857% | 
CC(C)(C)C(=O)OCOC(=O)[C@@H]1N2C(=O)[C@@H](N=CN3CCCCCC3)[C@H]2SC1(C)C | -5.68% [at 32.5 µM] | 
COC(=O)C1=C(C#N)NC(C)=C(C(=O)OC(C)C)C1c1cccc([N+](=O)[O-])c1 (stereo not given) |  | 29.8 µM (active)
CCOC(=O)CN[C@@H](C(=O)N1CC[C@H]1C(=O)NCc1ccc(/C(N)=N/O)cc1)C1CCCCC1 | -17.3% | 
